Among all 66,000 compounds or so, about 960 (1.5%) showed an effect of 50% or more. This is one part of a sample in which strong results are shown more often than they occur.
System: Trypanosoma brucei
Assay: Trypanosoma brucei 72 hour study
Assay type: functional, organism-based
Set-up: scale not given: in the data most compounds retested in dose-response had high values

With CC(CN1CCOCC1)OC(=O)c1ccccc1Cl.Cl (stereo unspecified) the “Percent Effect” value (30 µM, 30.03 µM) was -53.51%.
With CC(C)N(C)Cc1cnc2n1CCN(Cc1ccc(F)cc1)C2.O=C(O)C(F)(F)F.O=C(O)C(F)(F)F the “Percent Effect” value (30.3 µM, […]) was 5.253%.
For Cc1c(C(=O)N2CCN(C)CC2)n(C)c2ccc(Cl)cc12, the “Percent Effect” value (30.3 µM, […]) was 12.9%.
Cc1c(C(=O)N2CCN(c3ncccn3)CC2)n(C)c2ccc(Cl)cc12 was tested, and the “Percent Effect” value (30.3 µM, […]) was 36.3%.
In the case of Cc1c(C(=O)N2CCN(c3ccccn3)CC2)n(C)c2ccc(Cl)cc12, the “Percent Effect” value (30.3 µM, […]) is reported as 79.78%.
In the case of Cn1ccnc1CN1CCC2(CC1)Cc1ccccc1CNC2=O.O=C(O)C(F)(F)F, the “Percent Effect” value (30.3 µM, […]) is reported as -47.04%.
With CCC(=O)NC(Cc1cc(N(C)C)nc(C2CC2)n1)c1ccccc1 (stereo unspecified) the “Percent Effect” value (30.3 µM, […]) was 13.14%.
For CC(C)C(=O)NC(Cc1cc(N(C)C)nc(C2CC2)n1)c1ccccc1 (stereo unspecified), the “Percent Effect” value (30.3 µM, […]) was 30.74%.
In the case of CN(C)c1cc(CC(NC(=O)C2CC2)c2ccccc2)nc(C2CC2)n1 (stereo unspecified), the “Percent Effect” value (30.3 µM, […]) is reported as 52.69%.
With CC(C)(C)CN1CC(COc2ccccc2)Oc2ccncc2S1(=O)=O (stereo unspecified) the “Percent Effect” value (30.3 µM, […]) was -12.26%.
In the case of O=C(O)C(F)(F)F.c1coc(CN2CCO[C@H]3[C@@H](OCC4CC4)CC[C@@H]32)c1, the “Percent Effect” value (30.3 µM, […]) is reported as -12.22%.
In the case of Cc1nc(CN2CCN(C)C(=O)C23CCN(C(C)C)CC3)cs1.O=C(O)C(F)(F)F, the “Percent Effect” value (30.3 µM, […]) is reported as -9.175%.
Fc1ccc(Oc2ccc(CNCC3CNc4ccnn4C3)cn2)cc1 (stereo unspecified) was tested, and the “Percent Effect” value (30.3 µM, […]) was 22.41% and the “Percent Effect” value (10 mM, 10 mM as filed; unlikely as a test dose) was -33.28%.
For Cc1cc2n(n1)CC(CNCc1ccc(OCC3CC3)nc1)CN2 (stereo unspecified), the “Percent Effect” value (30.3 µM, […]) was 69.29% and the “Percent Effect” value (10 mM, 10 mM as filed; unlikely as a test dose) was -5.536%.
c1cc2n(n1)CC(CNCc1ccc(OC3CCCCC3)nc1)CN2 (stereo unspecified) was tested, and the “Percent Effect” value (30 µM, 30.03 µM) was 28.54%.
With c1cc2n(n1)CC(CNCc1ccc(OC3CCCC3)nc1)CN2 (stereo unspecified) the “Percent Effect” value (30.3 µM, […]) was 80.85% and the “Percent Effect” value (10 mM, 10 mM as filed; unlikely as a test dose) was 9.3%.
For COc1ccc(CNCC2CNc3cc(C)nn3C2)cn1 (stereo unspecified), the “Percent Effect” value (30.3 µM, […]) was 11.94%.
In the case of Cc1cc2n(n1)CC(CNCc1ccc(-n3cccn3)nc1)CN2 (stereo unspecified), the “Percent Effect” value (30 µM, 30.03 µM) is reported as -7.458%.
Cc1ccc(CNCC2CNc3cc(C)nn3C2)cn1 (stereo unspecified) was tested, and the “Percent Effect” value (30.3 µM, […]) was -20.04%.
With COCCOc1ccc(CNCC2CNc3cc(C)nn3C2)cn1 (stereo unspecified) the “Percent Effect” value (30.3 µM, […]) was 6.502%.
In the case of c1ccc(Oc2ccc(CNCC3CNc4ccnn4C3)cn2)cc1 (stereo unspecified), the “Percent Effect” value (30.3 µM, […]) is reported as 59.34% and the “Percent Effect” value (10 mM, 10 mM as filed; unlikely as a test dose) is reported as -30.66%.
For c1cc(CNCC2CNc3ccnn3C2)cc(OC2CCCC2)n1 (stereo unspecified), the “Percent Effect” value (30.3 µM, […]) was 16.86%.
In the case of Cc1cc2n(n1)CC(CNCc1ccc(Oc3ccccc3)nc1)CN2 (stereo unspecified), the “Percent Effect” value (30.3 µM, […]) is reported as 53.59%.
In the case of Fc1cccc(Oc2ccc(CNCC3CNc4ccnn4C3)cn2)c1 (stereo unspecified), the “Percent Effect” value (30 µM, 30.03 µM) is reported as 11.44%.
In the case of O=C(Nc1cccn(Cc2ccc(F)cc2)c1=O)c1csnn1, the “Percent Effect” value (30 µM, 30.03 µM) is reported as -24.79%.
CN(C(=O)Cc1ccccc1Cl)C1CCN(c2ccccn2)CC1 was tested, and the “Percent Effect” value (10 µM) was -27.72% and the “Percent Effect” value (30.3 µM, […]) was 20.76%.

From ChEMBL document CHEMBL3988442, “University of Dundee, Small-Polar-MMV Screening Library” (2021)
